Structures are written as SMILES. Activity calls are given as the source filed them. How the calls were made is not given here.

In general, inhibition refers to how much of the control response was suppressed.

The target of the test is Pantothenate synthetase (Mycobacterium tuberculosis (strain ATCC 25618 / H37Rv)) (UniProt P9WIL5). In words: Recombinant Mtb pantothenate synthetase (PanC) inhibitors, coupled enzyme, confirmatory (AID 375).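 Further: 0% = full reaction with vehicle and 100% = no enzyme background.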 The note with it: coupled enzyme assay; at 10 µM, hits give high values.
Pantothenate synthetase (Mycobacterium tuberculosis (strain ATCC 25618 / H37Rv)), sequence (P9WIL5 whole entry, looked up): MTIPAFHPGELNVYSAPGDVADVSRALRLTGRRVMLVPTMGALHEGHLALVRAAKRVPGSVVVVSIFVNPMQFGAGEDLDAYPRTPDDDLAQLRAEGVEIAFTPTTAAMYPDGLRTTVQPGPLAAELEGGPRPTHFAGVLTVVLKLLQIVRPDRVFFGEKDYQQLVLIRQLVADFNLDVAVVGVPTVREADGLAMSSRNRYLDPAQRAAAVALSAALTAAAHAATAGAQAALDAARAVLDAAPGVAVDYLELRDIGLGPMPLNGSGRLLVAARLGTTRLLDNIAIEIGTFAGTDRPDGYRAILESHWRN
For the compound `COC(=O)c1cccc(S(=O)(=O)N2CCC(C)CC2)c1`, the inhibition is 3% (inactive).

Consider `CCOC(=O)c1sc(C)c2c1NC(C)(c1cccs1)NC2=O` (stereo not given), for which the inhibition was 4% (inactive).

As to `COc1ccc(N(CC(=O)Nc2ccc3c(c2)OCO3)S(=O)(=O)c2c(C)nn(C)c2C)cc1`, the inhibition was 0% (inactive).

In the case of `Cc1sc2nc3n(c(=O)c2c1C)NC(=O)CC3`, the inhibition is 0% (inactive).

Consider `COCCN1Cc2cccc(C(=O)Nc3cccnc3)c2C1=O`, for which the inhibition was 1% (inactive).

The values above are taken from PubChem BioAssay.
